Data published in PubChem BioAssay (Tox21).
A number with no mark means an inactive call. Inconclusive results are not listed. A call without a number means that no potency is given here. Activity calls are given as the source filed them. Calls come from the whole dose curve.

biological target: Acetylcholinesterase (Homo sapiens) (UniProt P22303); experiment: Acetylcholinesterase (AChE) small molecule antagonists: colormetric cell-based qHTS assay (AID 1347395); conditions: SH-SY5Y cells AChE activity, colorimetric (Ellman); series mostly up to 115 µM; note: nearly all actives have a fitted effect of over 30% in size
Method in brief: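 SH-SY5Y cells; cpd 30 min 37 C; + DTNB/acetylthiocholine, 90 min 37 C; colorimetric thiocholine read; qHTS.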

Acetylcholinesterase (Homo sapiens), sequence (P22303 whole entry, looked up): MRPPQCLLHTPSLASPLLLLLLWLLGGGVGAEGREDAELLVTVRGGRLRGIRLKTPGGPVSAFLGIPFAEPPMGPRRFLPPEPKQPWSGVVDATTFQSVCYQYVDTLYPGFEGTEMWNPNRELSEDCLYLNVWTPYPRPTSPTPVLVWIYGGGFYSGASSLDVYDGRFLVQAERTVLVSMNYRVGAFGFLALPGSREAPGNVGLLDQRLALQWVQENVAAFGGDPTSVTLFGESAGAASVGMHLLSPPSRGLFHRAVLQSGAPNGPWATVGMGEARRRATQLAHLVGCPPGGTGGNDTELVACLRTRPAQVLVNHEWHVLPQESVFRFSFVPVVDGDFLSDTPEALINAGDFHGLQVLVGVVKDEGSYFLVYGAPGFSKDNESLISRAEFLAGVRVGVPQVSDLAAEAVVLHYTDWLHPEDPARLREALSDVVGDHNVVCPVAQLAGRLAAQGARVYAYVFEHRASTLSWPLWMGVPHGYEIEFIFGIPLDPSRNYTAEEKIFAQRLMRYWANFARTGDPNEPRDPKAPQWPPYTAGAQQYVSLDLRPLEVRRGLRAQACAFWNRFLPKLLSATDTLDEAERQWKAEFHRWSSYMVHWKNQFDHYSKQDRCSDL

Row | SMILES | Potency | activity, negative = inhibition
1 | Cc1ccc(Nc2c(F)cccc2Cl)c(CC(=O)O)c1 | inactive | 
2 | CC(=O)C(=O)CC(C)C | inactive | 
3 | CCOC(=O)C1OC1c1ccccc1 (stereo not given) | inactive | 
4 | Cc1cc(C)nc(NS(=O)(=O)c2ccc(N)cc2)n1 | inactive | 
5 | Nc1ncnc2c1ncn2[C@@H]1O[C@H](COP(=O)(O)O)[C@@H](O)[C@H]1O | inactive | 
6 | OCC(CO)(CO)COCC(CO)(CO)CO | inactive | 
7 | NC(=S)NNC(N)=S | inactive | 
8 | Cc1cc(C)c(C)cc1C | inactive | 
9 | C[C@@H](C1=C(CCN(C)C)Cc2ccccc21)c1ccccn1 | inactive | 
10 | CCCCCCCCCCCCc1ccccc1 | inactive | 
11 | CCCCNc1ccccc1 | inactive | 
12 | C[Si](C)(C)O[Si](C)(C)O[Si](C)(C)C | inactive | 
13 | OC[C@H]1O[C@H](O[C@H]2O[C@H](CO)[C@@H](O)[C@H](O)[C@H]2O)[C@H](O)[C@@H](O)[C@@H]1O | inactive | 
14 | CCCC1O[C@@H]2C[C@H]3[C@@H]4CCC5=CC(=O)C=C[C@]5(C)[C@H]4[C@@H](O)C[C@]3(C)[C@]2(C(=O)CO)O1 (stereo not given in full) | inactive | 
15 | C=C(C)C1CCC(C)CC1O (stereo not given) | inactive | 
16 | NS(=O)(=O)c1ccc(Cl)c(S(N)(=O)=O)c1 | inactive | 
17 | CC1=NC(C)OC1C (stereo not given) | inactive | 
18 | CC(O)COCC(C)O (stereo not given) | inactive | 
19 | CN1Cc2cc(C(=O)N3CCC(C4CCNCC4)CC3)ccc2NC(CC(=O)O)C1=O (stereo not given) | inactive | 
20 | COS(=O)(=O)C(F)(F)F | inactive | 

Row | SMILES | Potency | activity, negative = inhibition
21 | CCOC(=O)CC1(C)OCC(C)O1 (stereo not given) | inactive | 
22 | CC1(C)[C@@H](O[C@H]2O[C@H](C(=O)O)[C@@H](O)[C@H](O)[C@H]2O[C@@H]2O[C@H](C(=O)O)[C@@H](O)[C@H](O)[C@H]2O)CC[C@]2(C)[C@H]3C(=O)C=C4[C@@H]5C[C@@](C)(C(=O)O)CC[C@]5(C)CC[C@@]4(C)[C@]3(C)CC[C@@H]12 | inactive | 
23 | OCCN1C[C@H](O)[C@@H](O)[C@H](O)[C@H]1CO | inactive | 
24 | Cc1c[nH]c2ccccc12 | inactive | 
25 | NNS(=O)(=O)c1ccc(Oc2ccc(S(=O)(=O)NN)cc2)cc1 | inactive | 
26 | CCn1cc(C(=O)O)c(=O)c2cc(F)c(N3CCNC(C)C3)c(F)c21 (stereo not given) | inactive | 
27 | CCCCCC(=O)OCC | inactive | 
28 | C=CCn1c(=O)n([C@@H]2O[C@H](CO)[C@@H](O)[C@H]2O)c2nc(N)[nH]c(=O)c21 | inactive | 
29 | C1=Cc2ccccc2C1 | inactive | 
30 | CCCCCCCCCCCCOCCOCCOCCOCCOCCOCCOCCOCCOCCO | inactive | 
31 | CCCCCCS | inactive | 
32 | NS(=O)(=O)c1cc2c(cc1Cl)CN(C1CCCCC1)C2=O | inactive | 
33 | CCOc1nc(F)cc2nc(S(=O)(=O)Nc3c(Cl)cccc3C(=O)OC)nn12 | inactive | 
34 | c1ccc2sc(SSc3nc4ccccc4s3)nc2c1 |  | -2.2% [at 23.6 µM]
35 | ClCCOCCOCCCl | inactive | 
36 | CC(=O)Oc1ccc(C(=C2CCCCC2)c2ccc(OC(C)=O)cc2)cc1 | inactive | 
37 | C/C=C/C(=O)N(CC)c1ccccc1C | inactive | 
38 | CCCCCCCCCCCCCCNCCO | inactive | 
39 | Nc1ccccc1S(=O)(=O)O | inactive | 
40 | CCCCc1nc2cccnc2n1Cc1ccc(-c2ccccc2-c2nnn[nH]2)cc1 | inactive | 

biological target: Acetylcholinesterase (Homo sapiens) (UniProt P22303); experiment: Acetylcholinesterase (AChE) small molecule antagonists: enzyme-based qHTS assay (AID 1347397); conditions: Potency: AChE enzyme activity inhibition; outcome: AChE enzyme activity inhibition; series mostly up to 115 µM; note: nearly all actives have a fitted effect of over 55% in size
Method in brief: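 Human recombinant acetylcholinesterase; substrate acetylthiocholine; thiocholine quantified with DTNB (colorimetric). Compound preincubation 30 min RT; reaction 10 min RT.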

Row | SMILES | Potency | activity change, negative = inhibition
41 | Cc1ccc(Nc2c(F)cccc2Cl)c(CC(=O)O)c1 | inactive | 
42 | CC(=O)C(=O)CC(C)C | inactive | 
43 | CCOC(=O)C1OC1c1ccccc1 (stereo not given) | inactive | 
44 | Cc1cc(C)nc(NS(=O)(=O)c2ccc(N)cc2)n1 | inactive | 
45 | Nc1ncnc2c1ncn2[C@@H]1O[C@H](COP(=O)(O)O)[C@@H](O)[C@H]1O | inactive | 
46 | OCC(CO)(CO)COCC(CO)(CO)CO | inactive | 
47 | NC(=S)NNC(N)=S | inactive | 
48 | Cc1cc(C)c(C)cc1C | inactive | 
49 | C[C@@H](C1=C(CCN(C)C)Cc2ccccc21)c1ccccn1 | inactive | 
50 | CCCCCCCCCCCCc1ccccc1 | inactive | 
51 | CCCCNc1ccccc1 | inactive | 
52 | C[Si](C)(C)O[Si](C)(C)O[Si](C)(C)C | inactive | 
53 | OC[C@H]1O[C@H](O[C@H]2O[C@H](CO)[C@@H](O)[C@H](O)[C@H]2O)[C@H](O)[C@@H](O)[C@@H]1O | inactive | 
54 | CCCC1O[C@@H]2C[C@H]3[C@@H]4CCC5=CC(=O)C=C[C@]5(C)[C@H]4[C@@H](O)C[C@]3(C)[C@]2(C(=O)CO)O1 (stereo not given in full) | inactive | 
55 | C=C(C)C1CCC(C)CC1O (stereo not given) | inactive | 
56 | NS(=O)(=O)c1ccc(Cl)c(S(N)(=O)=O)c1 | inactive | 
57 | CC1=NC(C)OC1C (stereo not given) | inactive | 
58 | CC(O)COCC(C)O (stereo not given) | inactive | 
59 | CN1Cc2cc(C(=O)N3CCC(C4CCNCC4)CC3)ccc2NC(CC(=O)O)C1=O (stereo not given) | inactive | 
60 | COS(=O)(=O)C(F)(F)F | inactive | 

Row | SMILES | Potency | activity change, negative = inhibition
61 | CCOC(=O)CC1(C)OCC(C)O1 (stereo not given) | inactive | 
62 | CC1(C)[C@@H](O[C@H]2O[C@H](C(=O)O)[C@@H](O)[C@H](O)[C@H]2O[C@@H]2O[C@H](C(=O)O)[C@@H](O)[C@H](O)[C@H]2O)CC[C@]2(C)[C@H]3C(=O)C=C4[C@@H]5C[C@@](C)(C(=O)O)CC[C@]5(C)CC[C@@]4(C)[C@]3(C)CC[C@@H]12 | inactive | 
63 | OCCN1C[C@H](O)[C@@H](O)[C@H](O)[C@H]1CO | inactive | 
64 | Cc1c[nH]c2ccccc12 | inactive | 
65 | NNS(=O)(=O)c1ccc(Oc2ccc(S(=O)(=O)NN)cc2)cc1 | inactive | 
66 | CCn1cc(C(=O)O)c(=O)c2cc(F)c(N3CCNC(C)C3)c(F)c21 (stereo not given) | inactive | 
67 | CCCCCC(=O)OCC | inactive | 
68 | C=CCn1c(=O)n([C@@H]2O[C@H](CO)[C@@H](O)[C@H]2O)c2nc(N)[nH]c(=O)c21 | inactive | 
69 | C1=Cc2ccccc2C1 | inactive | 
70 | CCCCCCCCCCCCOCCOCCOCCOCCOCCOCCOCCOCCOCCO | inactive | 
71 | CCCCCCS | inactive | 
72 | NS(=O)(=O)c1cc2c(cc1Cl)CN(C1CCCCC1)C2=O | inactive | 
73 | CCOc1nc(F)cc2nc(S(=O)(=O)Nc3c(Cl)cccc3C(=O)OC)nn12 | inactive | 
74 | c1ccc2sc(SSc3nc4ccccc4s3)nc2c1 |  | 0.97% [at 23.6 µM]
75 | ClCCOCCOCCCl | inactive | 
76 | CC(=O)Oc1ccc(C(=C2CCCCC2)c2ccc(OC(C)=O)cc2)cc1 | inactive | 
77 | C/C=C/C(=O)N(CC)c1ccccc1C | inactive | 
78 | CCCCCCCCCCCCCCNCCO | inactive | 
79 | Nc1ccccc1S(=O)(=O)O | inactive | 
80 | CCCCc1nc2cccnc2n1Cc1ccc(-c2ccccc2-c2nnn[nH]2)cc1 | inactive | 
